PfHsp40 rescue: rescue of yeast from PfHsp40 toxicity, primary screen, S. cerevisiae, ATP luminescence; S. cerevisiae expressing PfHsp40, growth rescue; growth rescue, % at 12.5 µM; hit rate 0.68% among 340,000; AID 504582, 2011; in the data active = growth rescue above about 28%, passing the limit was not always enough;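 also: yeast W303a lacking pdr1 and pdr3 grown in galactose medium; growth measured after three days at 30 °C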
SSB-PriA inh: inhibitors of Klebsiella pneumoniae PriA binding to SSB C-terminal tail, primary screen, biochemical, AlphaScreen; hit rate 0.6% among 430,000; AlphaScreen SSBct-PriA binding, biotinylated peptide; inhibition, % at 33 µM; in the data active = inhibition mostly above about 37%, no sharp cut-off; inactive = mostly below about 20%
Sa ugtP lethal: growth inhibition of ugtP-null S. aureus, primary screen, RN4220 ugtP deletion, OD600. 16 h. growth inhibition, % (no concentration beside the values). hit rate 0.54% among 330,000; in the data active = growth inhibition above about 68%
DUSP3 inh: VHR1 phosphatase inhibitors, primary screen, biochemical, absorbance, uHTS; Dual specificity protein phosphatase 3 (Homo sapiens), P51452; recombinant VHR phosphatase, pNPP absorbance; inhibition, % at 13.3 µM; hit rate 0.52% among 290,000; AID 1654, 2009; in the data active = inhibition above about 50%
Target sequence (P51452 whole entry, looked up): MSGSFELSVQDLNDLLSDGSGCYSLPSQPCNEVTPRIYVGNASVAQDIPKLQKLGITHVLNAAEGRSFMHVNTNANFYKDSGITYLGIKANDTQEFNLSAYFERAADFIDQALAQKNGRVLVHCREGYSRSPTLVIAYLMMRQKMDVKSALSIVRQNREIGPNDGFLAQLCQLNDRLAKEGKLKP
Sa RN4220 lethal: growth inhibition of S. aureus RN4220, primary screen, OD600 | 16 h | inhibition, % (concentration not given with the values) | hit rate 0.33% among 330,000 | AID 1259311, 2017; in the data active = inhibition above about 85%
Mtb hypoxia inh: PubChem AID 1159583 | M. tuberculosis hypoxia-regulated fluorescent reporter, fluorescence | fluorescence inhibition, % (test concentration not listed) | hit rate 0.1% among 300,000; in the data active = fluorescence inhibition mostly above about 23%, no sharp cut-off; inactive = mostly below about 17%
Of the large screens only hits and unclear results are named; the others gave an inactive call. Shown are actives, neighbours in structure and some others; about 1.8% of the full set was active somewhere.

COc1cc(C(=O)O)ccc1O	none (no result: Sa ugtP lethal, Sa RN4220 lethal, Mtb hypoxia inh)
O=[N+]([O-])c1cccc(-c2csc(NN=Cc3cccc(O)c3)n2)c1	Sa ugtP lethal 93.7 (no result: PfHsp40 rescue, DUSP3 inh)
CC(=O)N1CCc2ccc(NC(=O)C(C)(C)C)cc2C1	none (no result: PfHsp40 rescue, Sa ugtP lethal, DUSP3 inh, Sa RN4220 lethal, Mtb hypoxia inh)
Cc1ccc(C)c(NC(=S)NNC(=O)c2cc3c(s2)CCC(C)C3)c1 (configuration not stated)	none
Cc1c(C=NNc2nc3ccccc3[nH]2)c2ccccc2n1C	Sa ugtP lethal 98.6, Sa RN4220 lethal 98.7 (no result: PfHsp40 rescue, SSB-PriA inh, DUSP3 inh)
O=C(CCS(=O)(=O)c1ccccc1)Nc1ccccn1	DUSP3 inh 59.7
Cc1cc(NC(=O)c2ccc(Br)s2)n(-c2nc3ccccc3s2)n1	none (no result: PfHsp40 rescue, Sa ugtP lethal, DUSP3 inh, Sa RN4220 lethal, Mtb hypoxia inh)
NS(=O)(=O)c1ccc(N=Nc2c(O)ccc3ccccc23)cc1	none
O=C(c1ccco1)N1CCC(CSC2=NCCS2)CC1	none (no result: PfHsp40 rescue, Sa ugtP lethal, DUSP3 inh, Sa RN4220 lethal, Mtb hypoxia inh)
C[C@@H]1SCC(=O)N(CC(=O)Nc2ccc3c(c2)OCCO3)C1=O	none (no result: PfHsp40 rescue, Sa ugtP lethal, DUSP3 inh, Sa RN4220 lethal, Mtb hypoxia inh)
O=C(NC(=S)NNC(=O)c1cnccn1)c1ccc(F)cc1	SSB-PriA inh 42
CCCCCCc1ccc(-c2ncc(N)cn2)cc1	Sa ugtP lethal 100
COc1ccccc1/C=C/C(=O)NC(=S)Nc1ccccn1	none
CN(C1CCCCC1)C(CNS(=O)(=O)c1ccccc1)c1ccccc1 (configuration not stated)	DUSP3 inh 53
COc1ccc2c(c1)c1nnc(SC)nc1n2C	PfHsp40 rescue 58.8
COCCN(Cc1ccoc1)S(=O)(=O)c1ccc(NC(=O)C(C)C)cc1	none (no result: PfHsp40 rescue, Sa ugtP lethal, DUSP3 inh, Sa RN4220 lethal, Mtb hypoxia inh)
CCN(c1ccccc1)S(=O)(=O)c1ccc(Cl)c(C(=O)NCCc2ccc(OC)cc2)c1	none
O=C(Nc1nc2ccc(SC(F)F)cc2s1)c1ccc(NS(=O)(=O)c2ccc(F)c(F)c2)cc1	Sa ugtP lethal 100, Sa RN4220 lethal 100
O=C(/C=C/c1ccccc1)NC(=S)Nc1ccccc1	PfHsp40 rescue 102
Cc1cc(N(CCO)CCO)ccc1N=Nc1cc(F)ccc1F	SSB-PriA inh 75.3
O=C(Cc1ccccc1Cl)N1CCN(c2ccc3nnc(C4CC4)n3n2)CC1	none (no result: PfHsp40 rescue, Sa ugtP lethal, DUSP3 inh, Sa RN4220 lethal, Mtb hypoxia inh)
O=c1c2ccccc2nc(/C=C/c2ccc(O)cc2)n1-c1ccccc1O	Sa ugtP lethal 91, Sa RN4220 lethal 95
COc1ccc(Cl)cc1S(=O)(=O)N1CC[C@H](c2ccc3c(c2)OCO3)C1	none (no result: PfHsp40 rescue, Sa ugtP lethal, DUSP3 inh, Sa RN4220 lethal, Mtb hypoxia inh)
CC(C)C(=O)Nc1ccc(N2CCN(C(=O)c3cccs3)CC2)cc1	none
COc1ccccc1CNC(=O)Cc1csc(SCC(=O)Nc2cccc(NC(C)=O)c2)n1	none (no result: PfHsp40 rescue, Sa ugtP lethal, DUSP3 inh, Sa RN4220 lethal, Mtb hypoxia inh)
CC(C)(C)C(=O)Nc1ccc(Sc2ccc([N+](=O)[O-])cc2)cc1	none
Cn1cc(C(=O)NCc2ccccc2F)nn1	none (no result: PfHsp40 rescue, Sa ugtP lethal, DUSP3 inh, Sa RN4220 lethal, Mtb hypoxia inh)
O=C(CSc1nnc(-c2ccccc2Cl)n1-n1cccc1)Nc1nccs1	none (no result: PfHsp40 rescue, Sa ugtP lethal, DUSP3 inh, Sa RN4220 lethal, Mtb hypoxia inh)
CCCCCCCCCOc1ccc(-c2ncc(CCCCCCCCC)cn2)cc1	none (no result: PfHsp40 rescue, Sa ugtP lethal, DUSP3 inh, Sa RN4220 lethal, Mtb hypoxia inh)
O=C(CSc1nnc(-c2ccc(F)cc2)o1)N1CCCCC1	Mtb hypoxia inh 45.8
C(=C\CSc1cccc2cccnc12)/CSc1cccc2cccnc12	none (no result: PfHsp40 rescue, Sa ugtP lethal, DUSP3 inh, Sa RN4220 lethal, Mtb hypoxia inh)
CCc1ccc(C(c2ccc(CC)cc2)C(Cl)Cl)cc1	none (no result: Sa ugtP lethal, DUSP3 inh, Sa RN4220 lethal, Mtb hypoxia inh)
FC(F)(F)c1ccccc1-n1ccnc1	none (no result: DUSP3 inh)
CCC[C@@H](CN1CCC[C@H]1CN1C(N)=NC[C@H]1CC(C)C)N1C[C@@H]([C@H](C)CC)N(CCCC2CCCC2)C1=N	Sa ugtP lethal 101, Sa RN4220 lethal 101 (not shown: DUSP3 inh, Mtb hypoxia inh)
C[n+]1c(-c2ccccc2)c2cc(N)ccc2c2ccc(N)cc21	PfHsp40 rescue 128.1, Sa ugtP lethal 98.2 (not shown: Mtb hypoxia inh)
CCN(CC)C(=O)c1ccc2c(c1)C1C(Cl)C(Sc3ccccc3[N+](=O)[O-])CC1C(C(=O)O)N2 (configuration not stated)	SSB-PriA inh 64
COc1ccc(CCNC(=O)COc2cccc3ccc(N4CCOCC4)nc23)cc1OC	none (no result: PfHsp40 rescue, Sa ugtP lethal, DUSP3 inh, Sa RN4220 lethal, Mtb hypoxia inh)
COc1ccc(OC)c(N(C(=O)c2ccco2)C(C(=O)NC2CCCC2)c2ccc(N3CCOCC3)cc2)c1 (configuration not stated)	none
CS(=O)(=O)N1CCC(C(=O)N2CCN(c3nc4c(F)cc(F)cc4s3)CC2)CC1	none (no result: PfHsp40 rescue, Sa ugtP lethal, DUSP3 inh, Sa RN4220 lethal, Mtb hypoxia inh)
Cc1nc(SCC(=O)NCc2ccc3c(c2)OCO3)nc(C)c1C	Mtb hypoxia inh 23 (no result: DUSP3 inh)
